PPARg SRC1 recr = PPARgamma agonists recruiting SRC-1 coactivator, primary screen, biochemical | Peroxisome proliferator-activated receptor gamma (Homo sapiens), P37231 | PPARgamma-SRC-1 coactivator recruitment biochemical assay | activation, % at 8 µM | 200,000 compounds, 0.41% hits; in the data active = activation above about 19%
PPARg SRC-3 ag = PPARgamma agonists recruiting SRC-3 coactivator, primary screen, biochemical; Peroxisome proliferator-activated receptor gamma (Homo sapiens), P37231; biochemical PPARgamma/SRC-3 coactivator recruitment assay; activation, % at 8 µM; 200,000 compounds, 0.26% hits; AID 731, 2007; in the data active = activation above about 23%
PPARg SRC2 recr = agonists of PPARg-SRC-2 recruitment, primary screen, biochemical, HTS. PPARgamma LBD-SRC-2 recruitment. activation, % at 8 µM. 200,000 compounds, 0.34% hits. AID 1032, 2008
SRC1 TRFRET art = TR-FRET detection interference compounds, primary screen, artefact control for PPARgamma SRC-1 recruitment agonists, biochemical, TR-FRET emission ratio. TR-FRET detection artefact counter-screen; active compounds read high. 99,000 compounds, 0.34% hits. TR-FRET ratio at 8 µM. AID 1051, 2008; in the data active = TR-FRET ratio above about 2300
SRC2 TRFRET art = TR-FRET signal artefacts, primary screen, artefact control for PPARgamma SRC-2 agonist project, biochemical. 200,000 compounds, 0.4% hits. TR-FRET artefact counter-screen; active compounds read high. TR-FRET ratio at 8 µM; in the data active = TR-FRET ratio above about 2000
SRC3 TRFRET art = TR-FRET detection interference compounds, artefact control for PPARgamma SRC-3 recruitment agonists, biochemical, TR-FRET ratio; TR-FRET artefact counter-screen, PPARgamma/SRC-3 format; active compounds read high; TR-FRET ratio at 8 µM; 99,000 compounds, 0.39% hits; in the data active = TR-FRET ratio above about 2000
PPARg SRC2 conf = agonists of PPARgamma SRC-2 coactivator recruitment, confirmation, biochemical, HTS; shares compounds with PPARg SRC-3 ag; activation, % at 8 µM; 790 compounds, 52% hits; biochemical SRC-2 recruitment by PPARgamma
PPARg SRC1 conf = PPARgamma agonists recruiting SRC-1 coactivator, confirmation, biochemical; activation, % at 8 µM; shares compounds with PPARg SRC-3 ag; PPARgamma–SRC-1 coactivator recruitment biochemical assay; 790 compounds, 43% hits; AID 1300, 2008; in the data active = activation above about 20%
PPARg SRC3 ag = PPARgamma-driven SRC-3 coactivator recruitment agonists, confirmation, biochemical; biochemical PPARgamma-SRC-3 coactivator recruitment, agonist mode; shares compounds with PPARg SRC-3 ag; activation, % at 8 µM; 790 compounds, 29% hits; in the data active = activation above about 24%
Numbers stand for hits; n = inactive; x = no result shown. A selection: hits, their analogues and other compounds. The true share with any hit is near 0.9%. Rule as the data show it, unless noted: active = activation above about 22%; inactive = the rest.

SMILES	PPARg SRC1 recr	PPARg SRC-3 ag	PPARg SRC2 recr	SRC1 TRFRET art	SRC2 TRFRET art	SRC3 TRFRET art	PPARg SRC2 conf	PPARg SRC1 conf	PPARg SRC3 ag
COc1ccc(C(=O)CC(=O)C(=O)NCCc2cccc(C)c2)cc1	n	n	n	n	n	n	x	x	x
Cc1ccc(/C=N/Nc2ccc3ccccc3n2)o1	22	n	n	n	n	n	n	n	n
COc1ccc(CC(=O)NCc2nnc(SCCOc3ccccc3)n2C)cc1	19	n	n	x	n	x	n	n	n
O=C(CSc1ncnc2c1oc1ccccc12)Nc1ccccc1F	33.1	26.9	n	x	n	x	36.7	28.9	n
CCOC(=O)c1sc(C)c2c1NC(C)(c1cccs1)NC2=O (stereo not drawn)	n	26	n	x	n	x	n	n	n
Cc1ccc(-c2csc3nnc(SCC(=O)Nc4cccc(C)n4)n23)cc1	21	n	n	x	n	x	n	n	n
CCN(CC1COc2ccccc2O1)C(=S)NC1CC2CCC1C2 (stereo not drawn)	n	n	n	n	n	n	x	x	x
CCCCSc1nc(O)cc(=O)n1CC	n	n	n	n	n	n	x	x	x
CCOC(=O)c1sc(NC(=O)c2ccco2)nc1-c1ccccc1	26	32	n	x	n	x	32	n	n
O=C(Nc1nc2c(s1)COc1ccccc1-2)c1cccs1	n	n	27	x	2118	x	41	32	28
CCCCn1c(SCC(=O)NC2CCS(=O)(=O)C2)nc2cc(S(N)(=O)=O)ccc21 (stereo not drawn)	n	n	n	n	n	n	x	x	x
CCOC(=O)c1cc(Br)c(=O)n2ccccc12	32	32	39	x	2044	x	n	n	n
COc1ccccc1Cn1c(=O)c2ccccc2n2c(Sc3ncnc4sccc34)nnc12	26	29	n	x	3587	x	n	n	n
O=C(CNS(=O)(=O)c1ccc2ccccc2c1)OCC(=O)c1ccc(Br)s1	33.3	68.7	60.9	x	2540	x	55.1	35.1	38.0
COc1cc(CN2CCNC(=O)C2CC(=O)N2CCCO2)cc(OC)c1 (stereo not drawn)	n	n	n	n	n	n	x	x	x
Cc1nc2ccc(NC(=O)c3cc(S(=O)(=O)N(C)c4ccccc4)ccc3Cl)cc2s1	n	n	n	n	n	n	x	x	x
CCCCc1nc2sc3c(SCC(=O)NCc4ccco4)ncnc3c2c2c1CCC2	22	n	n	x	n	x	38	26	26
Cc1ccc(S(=O)(=O)c2nc(-c3cccs3)oc2SCC(N)=O)cc1	n	n	31	x	n	x	32	32	n
CCn1c(=O)cc(OCC(=O)NCc2cccnc2)c2ccccc21	n	n	n	x	n	x	x	x	x
CC(=O)NCCCc1c[nH]c2ccc(Cl)cc12	n	n	n	x	n	x	x	x	x
COc1ccc(C2CC(c3ccc(Br)cc3)=NN2C(=S)Nc2ccccc2)cc1 (stereo not drawn)	28	n	26	2916	2406	2737	44	39	26
CCCCSc1nnc(CNC(=O)C23CC4CC(CC(C4)C2)C3)n1Cc1ccccc1	n	n	n	n	n	n	x	x	x
Brc1ccc(-c2nc3ccccc3s2)s1	71	93	63	x	3008	x	89	66	59
Cc1cccc(OCCOc2ccccc2C=C(C#N)C#N)c1	n	n	n	n	n	n	x	x	x
CCOC(=O)CSc1nnc(NCC(=O)OC(C)C)c(=O)[nH]1	n	n	n	x	n	x	x	x	x
SMILES	PPARg SRC1 recr	PPARg SRC-3 ag	PPARg SRC2 recr	SRC1 TRFRET art	SRC2 TRFRET art	SRC3 TRFRET art	PPARg SRC2 conf	PPARg SRC1 conf	PPARg SRC3 ag
COc1ccc(C(=O)Nc2cc(-c3nn4c(C)nnc4s3)ccc2C)cc1	n	n	n	x	n	x	x	x	x
CCn1c(=O)cc(SCC(=O)Nc2cccc(C)n2)c2ccccc21	58	38	37	3815	3523	3307	48	32	34
O=C(CSc1ncnc2c1oc1ccccc12)NCc1ccco1	92	107	92	x	3393	x	65	47	44
O=C(Cc1cccs1)Nc1ccc(-c2nnc(-c3ccco3)o2)cc1	n	n	n	n	n	n	x	x	x
O=c1[nH]n(-c2ccccn2)c(=O)c2ccccc12	n	n	n	x	n	x	x	x	x
COc1cccc(CC2(CO)CCCN(Cc3ccc(CN4CCCCC4)s3)C2)c1 (stereo not drawn)	n	n	n	n	n	n	x	x	x
CCOC(=O)c1[nH]c2cc(OC)c(OC)cc2c1N	n	n	25	x	n	x	n	n	n
CCOC(=O)C1CCCN(CC(=O)Nc2c(C(=O)OC)[nH]c3ccc(Br)cc23)C1 (stereo not drawn)	26	42	40	x	2688	x	34	23	24
COc1ccc2c(Cl)c(C(N)=O)sc2c1	33	n	37	2690	2210	2550	36	25	25
Cc1ccc2nc(N3CCN(S(=O)(=O)c4ccc5c(c4)OCCO5)CC3)c(C#N)cc2c1	31	45	22	x	3423	x	n	n	n
Cc1nn(Cc2ccccc2)c(Cl)c1/C=C/C(=O)OC(C(=O)NC(N)=O)C(C)C (stereo not drawn)	n	n	n	n	n	n	x	x	x

Source: PubChem BioAssay
